According to PubChem BioAssay (NCATS):
Where “and” joins values, the source holds several entries; their conditions need not be identical. Equal values may be shown once. Results filed as inconclusive are left out. Where a call stands in place of a potency, no number is given. Calls of active or inactive are those of the source. Unless noted, calls follow the shape of the dose curve; as a rule, active = well fitted curve in the direction sought with a large enough effect; inconclusive = small, poorly fitted or top-dose-only effect, or another doubt; inactive = no such curve, though single readings can be large; an effect the other way counts as inactive or inconclusive.

Key:
[1] = qHTS assay for small molecule antagonists of retinoid X receptor alpha signaling (AID 588546; active = well fitted inhibition curve with a large enough effect in the signal ratio, with a control signal flat, not every such curve was filed as active; the % refers to the signal ratio;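 also: cells stimulated with 9-cis-retinoic acid as agonist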); conditions: HEK293T RXRa-UAS-bla, beta-lactamase ratio, antagonist mode; measured here: W530 green channel, cytotoxicity proxy
Summary of the method: (§1)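 Beta-lactamase reporter inhibition, read as CCF4 fluorescence ratio (ex 405, em 460/530 nm) after 2 h at RT. HEK293T UAS-bla cells, 2500/well, were stimulated with 9-cis-RA at 500 or 100 nM final alongside test compound for 18 h at 37 C.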

[2] = target: Retinoic acid receptor RXR-alpha (Homo sapiens) (UniProt P19793); assay: as above; conditions: HEK293T RXRa-UAS-bla, beta-lactamase ratio, antagonist mode
Chain of Retinoic acid receptor RXR-alpha (Homo sapiens) (P19793 whole entry, looked up): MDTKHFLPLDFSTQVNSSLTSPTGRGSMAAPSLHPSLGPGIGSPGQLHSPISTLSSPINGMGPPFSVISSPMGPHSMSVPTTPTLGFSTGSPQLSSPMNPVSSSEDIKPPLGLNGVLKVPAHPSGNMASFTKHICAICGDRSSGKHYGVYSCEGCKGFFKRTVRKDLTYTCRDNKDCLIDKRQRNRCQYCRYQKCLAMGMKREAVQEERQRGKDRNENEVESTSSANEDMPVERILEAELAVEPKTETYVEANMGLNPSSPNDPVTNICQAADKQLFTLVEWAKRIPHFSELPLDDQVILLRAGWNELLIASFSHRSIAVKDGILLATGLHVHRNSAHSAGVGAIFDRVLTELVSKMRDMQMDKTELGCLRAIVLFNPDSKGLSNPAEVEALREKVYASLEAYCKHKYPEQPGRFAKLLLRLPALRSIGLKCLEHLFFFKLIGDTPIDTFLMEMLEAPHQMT
Summary of the method: as §1

[3] = target: Thyroid hormone receptor beta (Homo sapiens) (UniProt P10828); assay: qHTS assay for small molecule antagonists of thyroid hormone receptor beta signaling (AID 588547; active = well fitted inhibition curve with a large enough effect in the signal ratio, with a control signal flat, not every such curve was filed as active; the % refers to the signal ratio;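 also: cells stimulated with 0.4 nM T3 agonist during compound exposure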); conditions: TR-UAS-bla HEK293, beta-lactamase ratio, antagonist mode, 18 h
Chain of Thyroid hormone receptor beta (Homo sapiens) (P10828 whole entry, looked up): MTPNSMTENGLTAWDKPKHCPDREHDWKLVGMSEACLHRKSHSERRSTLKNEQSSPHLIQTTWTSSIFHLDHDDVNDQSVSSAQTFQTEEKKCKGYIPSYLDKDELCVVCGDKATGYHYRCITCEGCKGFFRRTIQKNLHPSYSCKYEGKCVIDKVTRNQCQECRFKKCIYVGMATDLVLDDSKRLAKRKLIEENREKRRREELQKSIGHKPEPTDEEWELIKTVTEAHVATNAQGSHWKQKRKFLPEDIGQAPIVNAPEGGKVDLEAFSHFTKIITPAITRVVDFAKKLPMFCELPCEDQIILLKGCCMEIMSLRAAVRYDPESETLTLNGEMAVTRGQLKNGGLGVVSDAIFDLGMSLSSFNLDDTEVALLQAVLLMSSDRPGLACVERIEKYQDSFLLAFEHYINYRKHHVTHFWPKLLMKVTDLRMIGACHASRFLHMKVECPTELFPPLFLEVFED
Summary of the method: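 Inhibition of T3-driven (0.4nM final) beta-lactamase reporter activity was measured over 0.59 nM to 92 uM compound after 18 h at 37 C. The cells were GripTite HEK293 TR-UAS-bla in charcoal/dextran-stripped serum, with CCF4 ratio read-out and IC50 from Hill fits.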

[4] = target: Voltage-gated inwardly rectifying potassium channel KCNH2 (Homo sapiens) (UniProt Q12809); assay: qHTS Assay for Small Molecule Inhibitors of the Human hERG Channel Activity (AID 588834); conditions: U2OS BacMam hERG, FluxOR thallium flux fluorescence; series mostly up to 46.1 µM;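 also: lower thallium flux fluorescence means stronger hERG block; nearly all actives have a fitted effect of over 50% in size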; also: potency is read from the fitted curve at half-maximal effect
Chain of Voltage-gated inwardly rectifying potassium channel KCNH2 (Homo sapiens) (Q12809 whole entry, looked up): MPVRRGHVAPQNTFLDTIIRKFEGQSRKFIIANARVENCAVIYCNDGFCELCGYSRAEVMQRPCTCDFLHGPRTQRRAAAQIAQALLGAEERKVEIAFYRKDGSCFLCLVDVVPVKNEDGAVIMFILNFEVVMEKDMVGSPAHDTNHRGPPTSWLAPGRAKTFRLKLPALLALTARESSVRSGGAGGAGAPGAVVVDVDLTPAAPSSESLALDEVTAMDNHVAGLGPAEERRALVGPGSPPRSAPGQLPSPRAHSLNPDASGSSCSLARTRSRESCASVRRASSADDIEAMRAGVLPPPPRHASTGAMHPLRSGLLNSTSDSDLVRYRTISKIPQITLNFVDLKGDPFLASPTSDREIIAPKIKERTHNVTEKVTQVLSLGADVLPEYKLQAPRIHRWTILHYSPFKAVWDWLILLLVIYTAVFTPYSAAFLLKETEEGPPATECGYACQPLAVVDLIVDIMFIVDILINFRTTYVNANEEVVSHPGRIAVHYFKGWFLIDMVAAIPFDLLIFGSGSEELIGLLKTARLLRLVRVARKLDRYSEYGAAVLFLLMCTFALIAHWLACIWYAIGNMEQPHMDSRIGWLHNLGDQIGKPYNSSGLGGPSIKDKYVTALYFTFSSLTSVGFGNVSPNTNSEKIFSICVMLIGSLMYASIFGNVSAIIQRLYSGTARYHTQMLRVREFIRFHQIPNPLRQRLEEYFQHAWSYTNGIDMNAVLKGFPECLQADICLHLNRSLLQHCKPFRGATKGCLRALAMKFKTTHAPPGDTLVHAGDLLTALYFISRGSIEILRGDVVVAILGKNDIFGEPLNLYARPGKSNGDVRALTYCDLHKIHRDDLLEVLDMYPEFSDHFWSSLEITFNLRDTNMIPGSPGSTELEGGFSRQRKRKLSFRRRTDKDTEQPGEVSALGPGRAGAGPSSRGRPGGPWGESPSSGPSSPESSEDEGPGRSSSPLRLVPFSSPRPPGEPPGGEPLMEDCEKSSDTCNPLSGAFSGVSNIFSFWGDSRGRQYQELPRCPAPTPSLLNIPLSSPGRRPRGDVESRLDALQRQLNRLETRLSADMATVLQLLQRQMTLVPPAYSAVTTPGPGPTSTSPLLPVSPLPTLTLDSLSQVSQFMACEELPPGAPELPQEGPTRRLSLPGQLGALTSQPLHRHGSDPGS
Summary of the method: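 Thallium-flux (FluxOR) read-out on FDSS: fluorescence read 10 s before and 2 min after stimulation buffer. hERG-BacMam-transduced U2OS cells, compound exposure about 10 min. AC50 by standard Hill equation.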

[5] = target: Luciferin 4-monooxygenase (Photinus pyralis) (UniProt P08659); assay: Biochemical firefly luciferase enzyme assay for NPC (AID 624030);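 also: purified P. pyralis luciferase at 10 nM with luciferin and ATP substrate; nearly all actives have a fitted effect of over 70% in size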; conditions: purified P. pyralis luciferase, luminescence, 5 min; series mostly up to 58.6 µM
Chain of Luciferin 4-monooxygenase (Photinus pyralis) (P08659 whole entry, looked up): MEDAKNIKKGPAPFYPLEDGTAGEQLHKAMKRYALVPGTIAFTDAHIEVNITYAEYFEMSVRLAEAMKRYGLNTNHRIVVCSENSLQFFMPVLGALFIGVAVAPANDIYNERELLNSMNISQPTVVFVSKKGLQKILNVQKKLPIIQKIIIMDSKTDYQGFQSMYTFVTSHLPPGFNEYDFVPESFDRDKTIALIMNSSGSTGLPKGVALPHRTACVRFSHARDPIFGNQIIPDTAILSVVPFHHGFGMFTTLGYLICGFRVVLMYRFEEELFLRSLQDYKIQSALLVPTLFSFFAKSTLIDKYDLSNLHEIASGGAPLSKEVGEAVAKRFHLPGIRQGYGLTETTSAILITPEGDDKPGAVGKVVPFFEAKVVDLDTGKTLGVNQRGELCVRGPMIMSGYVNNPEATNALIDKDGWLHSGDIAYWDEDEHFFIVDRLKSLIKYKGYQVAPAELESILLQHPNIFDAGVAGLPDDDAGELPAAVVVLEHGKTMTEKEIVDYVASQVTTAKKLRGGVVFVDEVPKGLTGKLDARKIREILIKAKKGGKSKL
Summary of the method: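 Direct inhibition of firefly luciferase enzyme (10 nM final, 50 mM Tris Acetate) assessed by luminescence within 5 minutes. Percent activity scaled between DMSO and PTC124 positive control, with concentration-effect curves classified by fit quality and response.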

[6] = S16 Schwann cell viability assay (CellTiter-Glo assay) (AID 624031); conditions: S16 rat Schwann cells viability, 24 h; series mostly up to 57.5 µM; also: nearly all actives have a fitted effect of over 70% in size; also: potency is read from the fitted curve at half-maximal effect
Summary of the method: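 Native S16 rat Schwann cells in DMEM/10% FBS without phenol red were incubated overnight, then exposed to compounds for 24 h at 37 °C/5% CO2. Viability was read as ATP luminescence (CellTiter-Glo), normalized to no-cell wells and DMSO (0%).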

[7] = S16 Schwann cell PMP22 intronic element firefly luciferase assay (AID 624032); conditions: S16 rat Schwann cells, PMP22 element FLuc, 24 h; series mostly up to 57.5 µM; also: nearly all actives have a fitted effect of over 30% in size; also: potency is read from the fitted curve at half-maximal effect
Summary of the method: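 Luciferase reporter of PMP22 intronic-element expression in stably transfected S16 rat Schwann cells, read by ONE-Glo luminescence after 24 h compound exposure at 37 C. Activity scaled between DMSO (0%) and positive-control PTC124; concentration-effect curves quality-classified.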

[8] = target: Glutaminase kidney isoform, mitochondrial (Homo sapiens) (UniProt O94925); assay: qHTS for Inhibitors of Glutaminase (GLS): LOPAC Validation (AID 624146); conditions: glutaminase enzyme activity inhibition; series mostly up to 46.1 µM;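 also: glutamate product detected by oxidase and peroxidase coupled Amplex red fluorescence gain; nearly all actives have a fitted effect of over 60% in size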
Chain of Glutaminase kidney isoform, mitochondrial (Homo sapiens) (O94925 whole entry, looked up, canonical isoform): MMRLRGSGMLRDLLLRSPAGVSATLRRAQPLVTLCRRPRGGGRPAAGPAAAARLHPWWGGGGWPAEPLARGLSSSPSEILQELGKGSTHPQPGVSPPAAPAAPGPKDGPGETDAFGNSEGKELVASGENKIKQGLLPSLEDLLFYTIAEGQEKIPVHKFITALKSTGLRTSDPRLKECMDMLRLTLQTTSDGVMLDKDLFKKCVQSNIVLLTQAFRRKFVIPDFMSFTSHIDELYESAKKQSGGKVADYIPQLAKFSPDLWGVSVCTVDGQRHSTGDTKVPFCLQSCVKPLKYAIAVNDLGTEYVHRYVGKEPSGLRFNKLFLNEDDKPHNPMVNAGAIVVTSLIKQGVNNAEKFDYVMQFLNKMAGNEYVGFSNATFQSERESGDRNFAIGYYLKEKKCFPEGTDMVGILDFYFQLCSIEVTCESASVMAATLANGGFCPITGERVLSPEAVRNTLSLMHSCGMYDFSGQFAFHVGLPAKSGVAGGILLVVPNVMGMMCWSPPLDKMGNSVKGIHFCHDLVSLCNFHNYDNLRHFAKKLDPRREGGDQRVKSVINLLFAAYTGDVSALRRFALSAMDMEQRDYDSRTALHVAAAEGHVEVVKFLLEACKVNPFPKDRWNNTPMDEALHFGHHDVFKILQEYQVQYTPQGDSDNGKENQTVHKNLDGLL
Summary of the method: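 Read-out is an Amplex red fluorescence increase coupled through glutamate oxidase and HRP, measured before and after 30 min room-temperature incubation. hKGA is in 45 mM KH2PO4 (pH 8.2) with 0.02% Tween-20; glutamine added as 1mM solution.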

[9] = qHTS of Trypanosoma Brucei Inhibitors: LOPAC Validation (AID 624147); conditions: purified enzyme assay, luminescence, 45 min; series mostly up to 57.5 µM
Summary of the method: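 TbPYK + substrate in 50 mM TEA pH 7.2, 100 mM KCl, 10 mM MgCl2, 0.05% BSA, 0.01% Tween-20; cpd pinned; ADP 130 uM final; 45 min RT; Kinase-Glo Plus 10 min; luminescence endpoint.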

[10] = S16 Schwann cell PMP22 intronic element beta-lactamase assay (AID 624044; calls by dose curve; also: nearly all actives have a fitted effect of over 15% in size); conditions: S16 rat Schwann cells, PMP22 element beta-lactamase FRET, 24 h; series mostly up to 38.3 µM
Summary of the method: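 Beta-lactamase reporter under a PMP22 intronic regulatory element in stable S16 rat Schwann cells; 24 h compound exposure. 460 nm blue signal normalized between DMSO (0%) and potassium clavulanate, with 535 nm FRET tracking viability; curves classed by r2 and response.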

Row | SMILES | max response [1] | max response [2] | activity change % (negative = inhibition) [3] | Potency [4] | Potency [5] | Potency [6] | Potency [7] | Potency [8] | outcome [9] | Potency [10]
1 | CC(C)(Oc1ccc(CCNC(=O)c2ccc(Cl)cc2)cc1)C(=O)O | 1.78% | -3.89% (inactive) | 12.2% (inactive) | inactive | inactive | inactive | inactive | inactive | inactive | –
2 | C[C@]12CCC(=O)C=C1CC[C@@H]1[C@@H]2CC[C@@]2(C)[C@H]1CC[C@]2(O)C(=O)CO | – | – | – | inactive | inactive | inactive | inactive | inactive | inactive | –
3 | CCCCNC(=O)NS(=O)(=O)c1ccc(C)cc1 | -0.0633% | -16.3% (inactive) | -17.2% (inactive) and -10.1% (inactive) | inactive | inactive | – | inactive | inactive | inactive | inactive
4 | CCCCOCCOCCOCc1cc2c(cc1CCC)OCO2 | -2.81% and -3.67% | -27.1% (inactive) and 3.9% (inactive) | 4.23% (inactive) and -22.6% (inactive) | inactive | inactive | – | inactive | – | – | inactive
5 | CC(N=C(NC#N)Nc1ccncc1)C(C)(C)C (centres undefined) | – | – | – | inactive | inactive | inactive | inactive | inactive | inactive | inactive
6 | O=C(O)CCCCCCCC(=O)O | -5.98% | 0.796% (inactive) | -5.44% (inactive) | inactive | inactive | inactive | inactive | – | inactive | inactive
7 | C[C@]12C=CC(=O)C=C1CC[C@H]1[C@@H]3C[C@@H](O)[C@](O)(C(=O)CO)[C@@]3(C)C[C@H](O)[C@@]12F | -1.48% | -2.06% (inactive) | -4.06% (inactive) | – | – | – | – | inactive | inactive | –
8 | NC(=O)N1c2ccccc2C=Cc2ccccc21 | -1.27% and -13.7% | 2.96% (inactive) and -0.41% (inactive) | 8.17% (inactive) | inactive | inactive | inactive | inactive | – | inactive | –
9 | NC(N)=NC(=O)Cc1c(Cl)cccc1Cl | – | – | – | inactive | inactive | inactive | inactive | – | inactive | inactive
10 | CC(=O)Nc1nnc(S(N)(=O)=O)s1 | -6.44% | -1.61% (inactive) | -8.01% (inactive) | inactive | inactive | inactive | – | – | inactive | –
11 | C[C@]12CCC(=O)C=C1CC[C@@H]1[C@@H]2C(=O)C[C@@]2(C)[C@H]1CC[C@]2(O)C(=O)CO | 12.6% | -20.1% (inactive) | 8.91% (inactive) | inactive | – | – | – | inactive | inactive | –
12 | Cc1cc(C)c(/C=C2\C(=O)Nc3ccccc32)[nH]1 | – | – | – | 25.1 µM (active) and 7.94 µM (active) | inactive | inactive | inactive | inactive | inactive | inactive
13 | FC(F)(F)c1ccccc1-n1ccnc1 | – | – | – | inactive | inactive | inactive | inactive | inactive | inactive | inactive
14 | NC(=Nc1ccccc1)Nc1ccccc1 | -5.44% and -1.29% | -22.5% (inactive) and -7.28% (inactive) | -0.182% (inactive) | – | inactive | inactive | inactive | – | – | –
15 | Cc1nnc(SCC2=C(C(=O)O)N3C(=O)[C@@H](NC(=O)Cn4cnnn4)[C@H]3SC2)s1 | – | – | – | inactive | inactive | inactive | inactive | inactive | inactive | –
16 | COc1cc(Cc2cnc(N)nc2N)cc(OC)c1OC | -17.2% | 0.608% (inactive) | -6.78% (inactive) | inactive | inactive | inactive | inactive | – | inactive | inactive
17 | CC(=O)[C@@]1(O)CC[C@H]2[C@@H]3CCC4=CC(=O)CC[C@]4(C)[C@H]3CC[C@@]21C | 9.81% | -1.98% (inactive) | – | inactive | inactive | inactive | inactive | – | inactive | inactive
18 | Brc1c(NC2=NCCN2)ccc2nccnc12 | – | – | – | inactive | inactive | inactive | inactive | – | inactive | –
19 | CN=C(NC#N)NCCSCc1nc[nH]c1C | 1.01% | 4.57% (inactive) | 11.1% (inactive) | – | inactive | inactive | – | inactive | inactive | –
20 | NC(=O)c1ncn([C@@H]2O[C@H](CO)[C@@H](O)[C@H]2O)c1O | – | – | – | inactive | inactive | inactive | inactive | inactive | inactive | –
21 | CCOC(=O)c1cnc2c(cnn2CC)c1NN=C(C)C | – | – | – | inactive | inactive | inactive | inactive | – | inactive | inactive
22 | CCN(CC)CCCN(c1ccccc1)C1Cc2ccccc2C1 | – | – | – | 794 nM (active) | inactive | 14.4 µM (active) | 16.1 µM (active) | inactive | inactive | –
23 | CC(=O)Oc1cc(C(C)C)c(OCCN(C)C)cc1C | – | – | – | inactive | inactive | inactive | inactive | inactive | inactive | –
24 | C[N+](C)(C)CCOC(N)=O | – | – | – | inactive | inactive | inactive | inactive | inactive | inactive | –
